# Measured values as given in the supplement of paper PMC4466140.
# What was measured:
# Assay in all cases: SPOT peptide array binding signal intensity (averaged, normalized) (arbitrary units (background-subtracted, floor 0; scale differs between SH3 domains)); higher = stronger binding of the SH3 domain to the peptide
# AgAbp1 = biological target: AgAbp1
# How it was run: (§1)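 GST-fused SH3 domains from four yeast species were expressed in E. coli BL21(DE3), purified on glutathione Sepharose and incubated at 10 μg/ml overnight at 4°C in TBS-based blocking buffer on cellulose membranes carrying synthetic 15-mer peptides, with cysteines replaced by serines. Bound protein was detected with anti-GST antibody, an HRP anti-mouse secondary and luminol, then imaged and quantified with Genespotter. Binding signal is the normalized, background-subtracted spot intensity averaged over replicates, in arbitrary units that differ between domains.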
# AgBbc1 = biological target: AgBbc1
# How it was run: as §1
# AgBem1-D1 = biological target: AgBem1-D1
# How it was run: as §1
# AgBzz1-D1 = biological target: AgBzz1-D1
# How it was run: as §1
# AgBzz1-D2 = biological target: AgBzz1-D2
# How it was run: as §1
# AgCyk3 = biological target: AgCyk3
# How it was run: as §1
# AgFus1 = biological target: AgFus1
# How it was run: as §1
# AgHof1 = biological target: AgHof1
# How it was run: as §1
# AgHse1 = biological target: AgHse1
# How it was run: as §1
# AgLsb1 = biological target: AgLsb1
# How it was run: as §1
# AgLsb4 = biological target: AgLsb4
# How it was run: as §1
# AgMyo5 = biological target: AgMyo5
# How it was run: as §1
# AgNbp2 = biological target: AgNbp2
# How it was run: as §1
# AgRvs167 = biological target: AgRvs167
# How it was run: as §1
# AgSho1 = biological target: AgSho1
# How it was run: as §1
# AgSla1-D1-D2 = biological target: AgSla1-D1-D2
# How it was run: as §1
# AgSla1-D3 = biological target: AgSla1-D3
# How it was run: as §1
# CaAbp1-D1 = biological target: CaAbp1-D1
# How it was run: as §1
# CaAbp1-D2 = biological target: CaAbp1-D2
# How it was run: as §1
# CaBbc1 = biological target: CaBbc1
# How it was run: as §1
# CaBem1-D1 = biological target: CaBem1-D1
# How it was run: as §1
# CaBzz1-D1 = biological target: CaBzz1-D1
# How it was run: as §1
# CaBzz1-D2 = biological target: CaBzz1-D2
# How it was run: as §1
# CaCyk3 = biological target: CaCyk3
# How it was run: as §1
# CaFus1 = biological target: CaFus1
# How it was run: as §1
# CaHof1 = biological target: CaHof1
# How it was run: as §1
# CaHse1 = biological target: CaHse1
# How it was run: as §1
# CaLsb1 = biological target: CaLsb1
# How it was run: as §1
# CaLsb4 = biological target: CaLsb4
# How it was run: as §1
# CaMyo5 = biological target: CaMyo5
# How it was run: as §1
# CaNbp2 = biological target: CaNbp2
# How it was run: as §1
# CaRvs167 = biological target: CaRvs167
# How it was run: as §1
# CaRvs167-3 = biological target: CaRvs167-3
# How it was run: as §1
# CaSho1 = biological target: CaSho1
# How it was run: as §1
# CaSla1-D1-D2 = biological target: CaSla1-D1-D2
# How it was run: as §1
# CaSla1-D3 = biological target: CaSla1-D3
# How it was run: as §1
# ScAbp1 = biological target: ScAbp1
# How it was run: as §1
# ScBbc1 = biological target: ScBbc1
# How it was run: as §1
# ScBem1-D1 = biological target: ScBem1-D1
# How it was run: as §1
# ScBzz1-D1 = biological target: ScBzz1-D1
# How it was run: as §1
# ScBzz1-D2 = biological target: ScBzz1-D2
# How it was run: as §1
# ScCyk3 = biological target: ScCyk3
# How it was run: as §1
# ScFus1 = biological target: ScFus1
# How it was run: as §1
# ScHof1 = biological target: ScHof1
# How it was run: as §1
# ScHse1 = biological target: ScHse1
# How it was run: as §1
# ScLsb1 = biological target: ScLsb1
# How it was run: as §1
# ScLsb2 = biological target: ScLsb2
# How it was run: as §1
# ScLsb3 = biological target: ScLsb3
# How it was run: as §1
# ScLsb4 = biological target: ScLsb4
# How it was run: as §1
# ScMyo3 = biological target: ScMyo3
# How it was run: as §1
# ScMyo5 = biological target: ScMyo5
# How it was run: as §1
# ScNbp2 = biological target: ScNbp2
# How it was run: as §1
# ScPex13 = biological target: ScPex13
# How it was run: as §1
# ScRvs167 = biological target: ScRvs167
# How it was run: as §1
# ScSho1 = biological target: ScSho1
# How it was run: as §1
# ScSla1-D1-D2 = biological target: ScSla1-D1-D2
# How it was run: as §1
# ScSla1-D3 = biological target: ScSla1-D3
# How it was run: as §1
# SpAbp1-D1 = biological target: SpAbp1-D1
# How it was run: as §1
# SpBbc1 = biological target: SpBbc1
# How it was run: as §1
# SpBzz1-D1 = biological target: SpBzz1-D1
# How it was run: as §1
# SpBzz1-D2 = biological target: SpBzz1-D2
# How it was run: as §1
# SpCyk3 = biological target: SpCyk3
# How it was run: as §1
# SpHof1 = biological target: SpHof1
# How it was run: as §1
# SpHof1-2 = biological target: SpHof1-2
# How it was run: as §1
# SpHof1-3 = biological target: SpHof1-3
# How it was run: as §1
# SpHse1 = biological target: SpHse1
# How it was run: as §1
# SpLsb1 = biological target: SpLsb1
# How it was run: as §1
# SpLsb4 = biological target: SpLsb4
# How it was run: as §1
# SpMyo1 = biological target: SpMyo1
# How it was run: as §1
# SpNbp2 = biological target: SpNbp2
# How it was run: as §1
# SpPex13 = biological target: SpPex13
# How it was run: as §1
# SpRvs167 = biological target: SpRvs167
# How it was run: as §1
# SpSla1-D1-D2 = biological target: SpSla1-D1-D2
# How it was run: as §1
# SpSla1-D3 = biological target: SpSla1-D3
# How it was run: as §1
binder,measurement,setting,value
KNPRRQLQIPRQQPS,SPOT peptide array binding signal intensity,AgAbp1,242
same,SPOT peptide array binding signal intensity,AgBbc1,60.8
same,SPOT peptide array binding signal intensity,AgBem1-D1,73
same,SPOT peptide array binding signal intensity,AgBzz1-D1,77
same,SPOT peptide array binding signal intensity,AgBzz1-D2,44
same,SPOT peptide array binding signal intensity,AgCyk3,≤ 0
same,SPOT peptide array binding signal intensity,AgFus1,9.5
same,SPOT peptide array binding signal intensity,AgHof1,55.8
same,SPOT peptide array binding signal intensity,AgHse1,142
same,SPOT peptide array binding signal intensity,AgLsb1,100
same,SPOT peptide array binding signal intensity,AgLsb4,25
same,SPOT peptide array binding signal intensity,AgMyo5,7
same,SPOT peptide array binding signal intensity,AgNbp2,16.5
same,SPOT peptide array binding signal intensity,AgRvs167,2.67
same,SPOT peptide array binding signal intensity,AgSho1,≤ 0
same,SPOT peptide array binding signal intensity,AgSla1-D1-D2,44
same,SPOT peptide array binding signal intensity,AgSla1-D3,2.5
same,SPOT peptide array binding signal intensity,CaAbp1-D1,728
same,SPOT peptide array binding signal intensity,CaAbp1-D2,464
same,SPOT peptide array binding signal intensity,CaBbc1,218
same,SPOT peptide array binding signal intensity,CaBem1-D1,73
same,SPOT peptide array binding signal intensity,CaBzz1-D1,84
same,SPOT peptide array binding signal intensity,CaBzz1-D2,42
same,SPOT peptide array binding signal intensity,CaCyk3,7
same,SPOT peptide array binding signal intensity,CaFus1,208
same,SPOT peptide array binding signal intensity,CaHof1,≤ 0
same,SPOT peptide array binding signal intensity,CaHse1,1
same,SPOT peptide array binding signal intensity,CaLsb1,0.5
same,SPOT peptide array binding signal intensity,CaLsb4,51.5
same,SPOT peptide array binding signal intensity,CaMyo5,5
same,SPOT peptide array binding signal intensity,CaNbp2,333
same,SPOT peptide array binding signal intensity,CaRvs167,12
same,SPOT peptide array binding signal intensity,CaRvs167-3,11.8
same,SPOT peptide array binding signal intensity,CaSho1,47.5
same,SPOT peptide array binding signal intensity,CaSla1-D1-D2,148
same,SPOT peptide array binding signal intensity,CaSla1-D3,1.25
same,SPOT peptide array binding signal intensity,ScAbp1,146
same,SPOT peptide array binding signal intensity,ScBbc1,7.25
same,SPOT peptide array binding signal intensity,ScBem1-D1,29
same,SPOT peptide array binding signal intensity,ScBzz1-D1,47.5
same,SPOT peptide array binding signal intensity,ScBzz1-D2,8
same,SPOT peptide array binding signal intensity,ScCyk3,15
same,SPOT peptide array binding signal intensity,ScFus1,98
same,SPOT peptide array binding signal intensity,ScHof1,0.75
same,SPOT peptide array binding signal intensity,ScHse1,527
same,SPOT peptide array binding signal intensity,ScLsb1,162
same,SPOT peptide array binding signal intensity,ScLsb2,2
same,SPOT peptide array binding signal intensity,ScLsb3,132
same,SPOT peptide array binding signal intensity,ScLsb4,12
same,SPOT peptide array binding signal intensity,ScMyo3,2
same,SPOT peptide array binding signal intensity,ScMyo5,1
same,SPOT peptide array binding signal intensity,ScNbp2,173
same,SPOT peptide array binding signal intensity,ScPex13,≤ 0
same,SPOT peptide array binding signal intensity,ScRvs167,13.5
same,SPOT peptide array binding signal intensity,ScSho1,95
same,SPOT peptide array binding signal intensity,ScSla1-D1-D2,442
same,SPOT peptide array binding signal intensity,ScSla1-D3,21
same,SPOT peptide array binding signal intensity,SpAbp1-D1,306
same,SPOT peptide array binding signal intensity,SpBbc1,1
same,SPOT peptide array binding signal intensity,SpBzz1-D1,240
same,SPOT peptide array binding signal intensity,SpBzz1-D2,0.5
same,SPOT peptide array binding signal intensity,SpCyk3,1
same,SPOT peptide array binding signal intensity,SpHof1,126
same,SPOT peptide array binding signal intensity,SpHof1-2,11.5
same,SPOT peptide array binding signal intensity,SpHof1-3,266
same,SPOT peptide array binding signal intensity,SpHse1,260
same,SPOT peptide array binding signal intensity,SpLsb1,54.2
same,SPOT peptide array binding signal intensity,SpLsb4,129
same,SPOT peptide array binding signal intensity,SpMyo1,2
same,SPOT peptide array binding signal intensity,SpNbp2,53
same,SPOT peptide array binding signal intensity,SpPex13,5
same,SPOT peptide array binding signal intensity,SpRvs167,16.7
same,SPOT peptide array binding signal intensity,SpSla1-D1-D2,3.5
same,SPOT peptide array binding signal intensity,SpSla1-D3,2
